TMEM16A act: activates or potentiates the mouse TMEM16A chloride channel; Q8BHY3; HEK293 TMEM16A/YFP-H148Q/I152L, iodide quench fluorescence; active compounds read low; B-score at 10 µM; hit rate 0.3% among 340,000;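 active means fluorescence-ratio B-score plate-corrected deviation score at least 3 library SD below zero, with starting fluorescence score within 5 deviations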;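 further: channel opened by trigger with iodide after compound preincubation; score built on the fluorescence ratio of max minus min over baseline; more negative score means more quench and so TMEM16A activation or potentiation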
CHT inh: human CHT choline transport inhibition | Q9GZV3 | CHT-expressing cells, membrane potential dye, choline response; active compounds read low | B-score at 10 µM | hit rate 0.86% among 310,000 | AID 488975;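 active means B-score over 3 SD under the library average, and starting fluorescence ratio not unusually high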;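 further: choline stimulus applied at its EC90 after an EC20 pre-addition; B-score computed on integrated fluorescence ratio after choline addition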
CHT allo act: human CHT allosteric activation; Q9GZV3; CHT-expressing cells, membrane potential dye, choline EC20; active compounds read high; LV-AA mutant CHT in HEK293 cells; B-score at 10 µM; hit rate 0.49% among 310,000; AID 488977;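 active means initial fluorescence not abnormally high and integrated response B-score, plate-corrected, over 3 SD above library mean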
ANO1 block: mouse TMEM16A channel inhibition, primary screen | normalized B-score (activity score, 25-100; higher = stronger inhibition) at 10 µM | HEK293 TMEM16A/YFP iodide influx fluorescence, ionomycin | hit rate 1.2% among 310,000 | AID 588511;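 active means ratio plate-corrected score three or more library SD toward inhibition, starting fluorescence score within five deviations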;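 further: score derived from kinetic fluorescence span divided by baseline fluorescence per well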
CHT inh conf: confirmation of human choline transporter CHT inhibitors | CHT activity remaining % of control (active compounds read low), % at 10 µM | shares compounds with CHT inh | CHT-expressing cells, choline membrane potential dye; LV-to-AA substituted CHT, HEK293 cells | hit rate 70% among 2,400;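 active means choline transporter activity left, mean of duplicates at 10 µM, below buffer-only control mean minus 3 SD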;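 further: depolarization triggered by choline at its EC90 following an EC20 pre-addition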
HEK293 CHT ctr: CHT inhibitor counter-screen hit in parental HEK293 cells. shares compounds with CHT inh. membrane potential dye, choline response; active = decrease or increase beyond buffer ±3SD. membrane potential ratio readout (active if shifted either direction beyond buffer ±3SD; no single direction) at 10 µM. hit rate 4% among 2,400;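 further: parental cells lack the transporter so any hit is non-specific; ratio is peak minus trough fluorescence over baseline after EC90 choline challenge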
Hits are given with their value. Most compounds without a hit are left out; they make up all but 2.3% or so of the library.

`S=c1nc(-c2sccc2OCc2ccc(Cl)cc2Cl)[nH][nH]1` gave TMEM16A act inactive, CHT inh -5, CHT allo act inactive, ANO1 block inactive, CHT inh conf 70% and HEK293 CHT ctr inactive.
`CC12CCC(O)CC1=CCC1C2CCC2(C)c3[nH]ncc3CC12` (configuration not stated) gave TMEM16A act inactive.
Screening CN(CC(=O)Oc1ccc(-c2nnco2)cc1)S(=O)(=O)c1ccc(F)cc1 returned TMEM16A act inactive, CHT inh inactive, CHT allo act inactive and ANO1 block inactive.
Screening COc1ccc(-c2csc3ncnc(NCCCO)c23)cc1 returned TMEM16A act inactive, CHT inh -5.8, CHT allo act inactive, ANO1 block inactive, CHT inh conf 59% and HEK293 CHT ctr inactive.
Screening CC(c1ccccc1)N1CC(C(=O)Nc2ccc(F)cc2)CC1=O (configuration not stated) returned TMEM16A act inactive.
For O=C(NNc1ccc([N+](=O)[O-])cc1[N+](=O)[O-])c1ccco1 the results were TMEM16A act inactive, CHT inh -7.5, CHT allo act inactive, ANO1 block inactive, CHT inh conf 67.2% and HEK293 CHT ctr inactive.
Screening O=C(O)/C(=C/c1ccc(Cl)c([N+](=O)[O-])c1)c1ccc(S(=O)(=O)N2CCCCC2)s1 returned TMEM16A act inactive.
Screening CCCCNC(=O)Nc1nnc(SCC(=O)OCC)s1 returned TMEM16A act inactive, CHT inh inactive, CHT allo act inactive and ANO1 block inactive.
`Cc1c(C(=O)Nc2ccccc2F)sc2ncn(CC(=O)N3CCCCC3)c(=O)c12` gave TMEM16A act inactive, CHT inh inactive, CHT allo act inactive and ANO1 block inactive.
`COc1ccc(S(=O)(=O)N2CC(C)OC(C)C2)cc1C(=O)N1CCCCC1` (configuration not stated) gave TMEM16A act inactive, CHT inh inactive, CHT allo act inactive and ANO1 block inactive.
`O=C(NNC(=S)NC(=O)c1cccc([N+](=O)[O-])c1)c1ccc(O)cc1` gave TMEM16A act inactive, CHT inh inactive, CHT allo act inactive and ANO1 block inactive.
CCOc1ccc(Nc2nc(N3CCOCC3)nc(N3CCOCC3)n2)cc1 was read as TMEM16A act inactive, CHT inh inactive, CHT allo act inactive and ANO1 block inactive.
Screening COCCCn1c(SCC(=O)Nc2sc3c(c2C#N)CCCC3)nnc1-c1ccncc1 returned TMEM16A act inactive, CHT inh -5.45, CHT allo act inactive, ANO1 block inactive, CHT inh conf 62.2% and HEK293 CHT ctr inactive.
Screening Cc1ccc(C)c(OC(=O)C2CSC3(C)CCC(=O)N23)c1C (configuration not stated) returned TMEM16A act inactive.
For CC(=O)N1CCN(S(=O)(=O)c2cccc(C(=O)OCC(=O)N(CCC#N)c3ccc(F)cc3)c2)CC1 the results were TMEM16A act inactive.
Screening O=C(CSc1c2c(nc3ccc(Cl)cc13)CCCC2)NCCCN1CCOCC1 returned TMEM16A act inactive, CHT inh -8.63, CHT allo act inactive, ANO1 block inactive, CHT inh conf 18.2% and HEK293 CHT ctr inactive.
For CCn1c(SCC(=O)Nc2ccc(OC)cc2)nc2nc3c(cc2c1=O)COC(C)(C)C3 the results were TMEM16A act inactive, CHT inh -4.97, CHT allo act inactive, ANO1 block inactive, CHT inh conf inactive and HEK293 CHT ctr inactive.
`CCC(C)NCCOCCOc1ccccc1-c1ccccc1` (configuration not stated) gave TMEM16A act inactive, CHT inh -5.8, CHT allo act inactive, ANO1 block inactive, CHT inh conf 48% and HEK293 CHT ctr -15.
`Cn1c(=O)c2c(nc(SCC(=O)N3CCCCCC3)n2C)n(C)c1=O` gave TMEM16A act inactive, CHT inh -5.74, CHT allo act inactive, ANO1 block inactive, CHT inh conf inactive and HEK293 CHT ctr inactive.
For CC(=O)c1ccc(N2CCN(C(=O)C3CCCN(c4ncnc5c4nc4n5CCCCC4)C3)CC2)cc1 (configuration not stated) the results were TMEM16A act inactive, CHT inh -5.89, CHT allo act inactive, ANO1 block inactive, CHT inh conf 31.6% and HEK293 CHT ctr inactive.
CCNS(=O)(=O)c1ccc(CCC(=O)N2CCC(C)CC2)cc1 was read as TMEM16A act inactive, CHT inh inactive, CHT allo act inactive and ANO1 block inactive.
C[C@H]1CN([C@@H](C)CO)C(=O)c2cc(NC(=O)c3ccncc3)ccc2O[C@H]1CN(C)Cc1ccc(C(=O)O)cc1 was read as TMEM16A act inactive.
Cc1cccc(NC(=O)c2n[nH]c([N+](=O)[O-])c2Br)c1C was read as TMEM16A act inactive, CHT inh -5.03, CHT allo act inactive, ANO1 block inactive, CHT inh conf 60.6% and HEK293 CHT ctr inactive.
Cc1ccc(S(=O)(=O)Cc2ccc(C(=O)N3CCN(c4ccccn4)CC3)o2)cc1 was read as TMEM16A act inactive, CHT inh inactive, CHT allo act inactive and ANO1 block inactive.
Screening COCCNC(=O)c1cc2c(=O)n(C)c3ccccc3c2n1C returned TMEM16A act inactive, CHT inh inactive, CHT allo act inactive and ANO1 block inactive.
For O=C(CN1CCN(c2ccccc2F)CC1)NC(=O)NC1CCCCC1 the results were TMEM16A act inactive.
For C[C@@H]([C@H](O)c1ccccc1)N(C)C(=S)Nc1ccccc1 the results were TMEM16A act inactive, CHT inh inactive, CHT allo act inactive and ANO1 block inactive.
O=C(NC1CCCCCC1)C1c2ccccc2C(=O)N1Cc1ccco1 (configuration not stated) was read as TMEM16A act inactive, CHT inh -5.7, CHT allo act inactive, ANO1 block inactive, CHT inh conf inactive and HEK293 CHT ctr -8.3.
`O=C1OCCC1Sc1nc(-c2ccccc2)cs1` (configuration not stated) gave TMEM16A act inactive, CHT inh -9.1, CHT allo act inactive, ANO1 block inactive, CHT inh conf 39% and HEK293 CHT ctr inactive.
`CN(C)C1(CN=Cc2cc(Cl)cc([N+](=O)[O-])c2O)CCCCC1` gave TMEM16A act inactive, CHT inh -6.32, CHT allo act inactive, ANO1 block inactive, CHT inh conf 36.4% and HEK293 CHT ctr inactive.
Screening CC1CCC(NC(=O)c2ccc(CS(=O)(=O)Cc3ccccc3F)o2)CC1 (configuration not stated) returned TMEM16A act inactive, CHT inh -5.4, CHT allo act inactive, ANO1 block inactive, CHT inh conf 41% and HEK293 CHT ctr inactive.
O=C1NN(c2ccccc2)C(=O)/C1=C/c1coc2ccccc2c1=O was read as TMEM16A act inactive, CHT inh -5.3, CHT allo act inactive, ANO1 block inactive, CHT inh conf 31% and HEK293 CHT ctr inactive.
CCOc1cc2[nH]c(=S)n(C(C)C)c(=O)c2cc1OCC was read as TMEM16A act inactive, CHT inh -8.8, CHT allo act inactive, ANO1 block inactive, CHT inh conf 52% and HEK293 CHT ctr inactive.
